Our source for the inhibition values is PubChem BioAssay AID1863 (Southern Research Specialized Biocontainment Screening …, 2009).

Where “and” joins values, the source holds several entries; their conditions need not be identical. Equal entries are not always repeated. Screen size: about 300,000 compounds; about 480 (0.16%) were called active. These entries were drawn from the full list. Measured potencies and affinities stand elsewhere. Unmarked numbers belong to inactive results.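 How the source made its calls: active means inhibition over 29.93%, a cutoff 3 SD above the screen mean, later confirmed by dose response; inconclusive means inhibition over 29.93% but no dose response follow-up; inactive means inhibition at most 29.93% or unconfirmed.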

As a reminder, the inhibition is the change of the read-out against control, counted positive when it falls.

A short description of this test: inhibitors of PhoP regulon expression, primary screen, Salmonella Typhimurium, GFP reporter (AID 1863).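 Further: 0% = low Mg2+ inducing control and 100% = high Mg2+ repressing control.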 As to conditions: S. Typhimurium PhoP-regulated promoter GFP reporter, 4 h; at 50 µM; hits give high values.
As to `CN1C(=O)[C@@H]2[C@H](C1=O)[C@@H]1C(=O)Nc3ccccc3C(=O)N1[C@@H]2c1ccc(F)cc1`, the inhibition is 6.12%.
`CC1Cc2ccccc2N1C(=O)CSc1nnnn1-c1ccc2c(c1)OCCO2` (stereo not drawn): the inhibition is 4.49%.
Regarding `C#CCOCCOCCOCCNc1nc(N2CCN(C(=O)CCCCCCCCCCNC(=O)[C@H](CCCCN)n3cc(CCO)nn3)CC2)nc(N2CCN(C(=O)CCCCCCCCCCNC(=O)[C@H](CCCN=C(N)N)n3cc(C[C@@H](C)CC)nn3)CC2)n1`, the inhibition was 25.8%.
The same measure for `C#CCOCCOCCOCCNc1nc(N2CCN(C(=O)CCCCCCCCCCNC(=O)[C@H](CCCCN)n3cc(CCCC(=O)O)nn3)CC2)nc(N2CCN(C(=O)CCCCCCCCCCNC(=O)[C@H](CCCN=C(N)N)n3cc(C[C@@H](C)CC)nn3)CC2)n1`: -5.84%; for `C#CCOCCOCCOCCNc1nc(N2CCN(C(=O)CCCCCCCCCCNC(=O)[C@H](CCCCN)n3cc(C)nn3)CC2)nc(N2CCN(C(=O)CCCCCCCCCCNC(=O)[C@H](CCCN=C(N)N)n3cc(C[C@@H](C)CC)nn3)CC2)n1`: 23.8%; for `C#CCOCCOCCOCCNc1nc(N2CCN(C(=O)CCCCCCCCCCNC(=O)[C@H](CCCCN)n3cc(C[C@@H](C)CC)nn3)CC2)nc(N2CCN(C(=O)CCCCCCCCCCNC(=O)[C@H](CCCCN)n3cc(C[C@@H](C)CC)nn3)CC2)n1`: 20.6%.
As for `Cc1cc(C)cc(NC(=O)CN(C)S(=O)(=O)c2cccc3nsnc23)c1`, the figure is -9.89%; as for `CC(C)CCNC(=O)NC(=O)COC(=O)CCN=C1NS(=O)(=O)c2ccccc21`, -10.2%.
The same measure for `COC(=O)CCC(=O)N1CN2CN(C(=O)CCC(=O)OC)CC([N+](=O)[O-])(C2)C1`: -5.21%; for `c1ccc(Nc2nn[nH]n2)cc1`: -21.5%; for `CCC(=O)O[C@@H]1CC(=O)O[C@H](C)CC=CC=C[C@@H](O)[C@H](C)C[C@H](CC=O)[C@H](O[C@H]2O[C@H](C)[C@@H](O[C@H]3C[C@@](C)(O)[C@@H](OC(=O)CC)[C@H](C)O3)[C@H](N(C)C)[C@H]2O)[C@H]1OC`: -22.5%.
For the compound `CC[C@H]1OC(=O)[C@H](C)[C@@H](O[C@H]2C[C@@](C)(OC)[C@@H](O)[C@H](C)O2)[C@H](C)[C@@H](O[C@@H]2O[C@H](C)C[C@H](N(C)C)[C@H]2O)[C@](C)(OC)C[C@@H](C)C(=O)[C@H](C)[C@@H](O)[C@]1(C)O`, the inhibition was -8.63% and -8.23%.
As for `CC1CCCN(C(=O)c2ccc(S(=O)(=O)Nc3ccccc3Cl)cc2)C1` (stereo not drawn), the figure is 3.82%.
The same measure for `Cc1ccc(CN2C(=O)CCC2C(=O)NCCN2CCN(c3cccc(Cl)c3)CC2)cc1` (stereo not drawn): -4.51%; for `CCOCCCNC(=O)c1ccc2c(c1)ncn2-c1ccc(C)cc1C`: -8.15%; for `NC(N)=N/N=C/c1ccc(OCc2ccc(Cl)cc2Cl)cc1`: -0.84%.
The same measure for `NC(N)=N/N=C/c1ccc(OCc2ccccc2)c(OCc2ccccc2)c1`: 10.4%.
With `NC(N)=N/N=C/c1ccc(OCc2ccccc2)cc1`, the inhibition was 17.1%.
As for `COc1cc(/C=N/N=C(N)N)ccc1OCc1ccc(Cl)cc1`, the figure is 2.42%; as for `CCn1ncc(Cl)c1C(=O)NC(=S)Nc1c(C)cc(C)cc1[N+](=O)[O-]`, 8.05%.
The same measure for `CC(=O)c1cccc(NC(=O)CCCNC(=O)c2ccc(Cl)cc2)c1`: 0.5%; for `O=C(O)[C@@H]1CSC2c3ccccc3C(=O)N21` (stereo partly drawn): -0.36%.
The same measure for `CSCC[C@H](NC(=O)Nc1ccc(Oc2ccccc2)cc1)C(=O)O`: 0.47%; for `COC(=O)CSc1nc(N)c(C#N)c(CC(C)C)c1C#N`: -5.81%; for `Cc1ccc(NS(=O)(=O)c2ccc3c(c2)NC(=O)CCS3)cc1F`: 4.54%.
Consider `COc1ccc(NC(=O)C/C(C)=N/NC(=O)c2cccs2)c([N+](=O)[O-])c1`, for which the inhibition was 6.98%.
As for `COc1ccccc1NC(c1cccnc1)c1ccc2cccnc2c1O` (stereo not drawn), the figure is 24.8%; as for `Oc1ccccc1C(Nc1nccs1)c1ccc2cccnc2c1O` (stereo not drawn), 1.53%; as for `Cc1ccc2ccc(C(Nc3ccccn3)c3ccccc3)c(O)c2n1` (stereo not drawn), 26.2%.
The same measure for `Oc1c(C(Nc2cccc(C(F)(F)F)c2)c2cccnc2)ccc2cccnc12` (stereo not drawn): 69.6%; for `O=C(Cc1cccs1)NCc1ccncc1`: 20.6%; for `CC1(C)CCC/C(=C\c2ccccc2)C1=O`: -2.34%.
As for `O=S(=O)(/N=C(/NNS(=O)(=O)c1ccccc1)c1ccccc1)c1ccccc1`, the figure is -3.53%; as for `CCN(CC)CCN(C)c1ccc(N2C(=O)C3CC=CCC3C2=O)cc1[N+](=O)[O-]` (stereo not drawn), -7.43%; as for `Oc1ccccc1Nc1nc(NCC2CCCO2)c2ccccc2n1` (stereo not drawn), 13.1%.
For `Oc1ccc(Nc2nc(NCC3CCCO3)c3ccccc3n2)cc1` (stereo not drawn), the inhibition was -10.2%.
As for `c1ccc(Nc2nc(NCC3CCCO3)c3ccccc3n2)cc1` (stereo not drawn), the figure is -1.89%; as for `COc1ccc(Nc2nc(NCC3CCCO3)c3ccccc3n2)c(OC)c1` (stereo not drawn), 0.13%.
As for `COCCOCC(O)CN1CCN(c2ccccc2)CC1` (stereo not drawn), the figure is 4.06%.
The same measure for `COc1ccccc1-c1noc(-c2ccccc2C(=O)NCC2CCCO2)n1` (stereo not drawn): -3.19%.
With `O=C(O)c1cccc(Nc2c3ccccc3nc3ccccc23)c1`, the inhibition is 10.2%.
The same measure for `Fc1cccc(Nc2c3c(nc4ccccc24)CCC3)c1`: 6.97%.
The same measure for `COc1ccc(Nc2c3ccccc3nc3ccccc23)cc1`: -2.51%.
In the case of `c1ccc(Nc2c3c(nc4ccccc24)CCC3)cc1`, the inhibition is 20.2%.
As for `CCOc1ccc(Nc2nc(N)c3ccccc3n2)cc1`, the figure is 29.9%; as for `COc1ccc(Nc2c3c(nc4ccccc24)CCC3)cc1`, 12.7%; as for `Cc1cc(Nc2cccc(O)c2)c2ccccc2n1`, 13.6%.
The same measure for `Cc1ccc2nc3c(c(Nc4ccccc4)c2c1)CCC3`: 21.7%.
The same measure for `Nc1n[nH]c(N)c1N=Nc1ccccc1F`: -3.09%; for `CCC(=O)Nc1ccc(C(=O)CSc2nc(N)cc(N)n2)cc1`: 4.88%; for `CS(=O)(=O)N1CCN(c2ccccc2NC(=O)c2cccnc2)CC1`: -0.66%.
On to `CC(C)CCNC(=O)c1c(CSc2ccccc2)noc1C(=O)NCc1ccccc1`, for which the inhibition is -1.54%.
The same measure for `Cc1cc(-c2nnc(SCC(=O)Nc3ccc(F)cc3F)n2N)n[nH]1`: -6.5%; for `COc1ccc(S(=O)(=O)N2CCC(C(=O)Nc3c(F)cccc3F)CC2)cc1`: 14.7%; for `Cn1c(=O)[nH]c(=O)c2c1nc(CN1CCN(c3ccc(F)cc3)CC1)n2CCCc1ccccc1`: -9.74%.
In the case of `CO[C@@]12[C@H](COC(N)=O)C3=C(C(=O)C(C)=C(N)C3=O)N1C[C@@H]1N[C@@H]12`, the inhibition was 17.4%.
As for `COc1ccc(C(=O)N2CCN(c3ncccn3)CC2)cc1`, the figure is 6.73%; as for `COc1ccc(-n2c(SCc3cccnc3)nc3c(c2=O)SCC3)cc1OC`, -5.3%; as for `Cc1ccccc1OCC(=O)NCC(=O)N/N=C/c1cccc([N+](=O)[O-])c1`, -0.52%.
As for `CCS(=O)(=O)Nc1c(C)n(C)n(-c2ccccc2)c1=O`, the figure is -5.83%.
The same measure for `NS(=O)(=O)c1ccc(CNC(=O)c2cc(-c3cccnc3)nc3ccc(Br)cc23)cc1`: -5.23%.
With `Cc1ccccc1N1CCN(C2CCCN(C(=O)c3ccccn3)C2)CC1` (stereo not drawn), the inhibition is -6.14%.
The same measure for `CCn1cc(C(=O)O)c(=O)c2cnc(N3CCN(C(=S)NC(=O)c4ccc(OC)cc4)CC3)nc21`: 1.6%; for `CCn1cc(C(=O)O)c(=O)c2cc(F)c(N3CCN(S(=O)(=O)c4ccc(Br)cc4)CC3)cc21`: 3.63%; for `Cc1cccc(C(=O)NC(=S)N2CCN(C(=S)NC(=O)c3cccc(C)c3)CC2)c1`: 12.1%.
The same measure for `CCn1cc(C(=O)O)c(=O)c2cc(F)c(N3CCN(S(=O)(=O)c4ccc(NC(=O)OC)cc4)CC3)cc21`: -9.02%; for `CCn1cc(C(=O)O)c(=O)c2cc(F)c(N3CCN(C(=S)NC(=O)c4cc(OC)cc(OC)c4)CC3)cc21`: 23.2%.
As for `C=CCCCCCCCCC(=O)N1CCN(c2cc3c(cc2F)c(=O)c(C(=O)O)cn3CC)CC1`, the figure is 11.3%; as for `CCn1cc(S(=O)(=O)c2ccc(OC)cc2)c(=O)c2cc(F)c(N3CCN(C)CC3)cc21`, -6.69%; as for `CCc1sc(C(=O)Nc2cccnc2)cc1Br`, -5.61%.
On to `COc1ccc2[nH]cc(CCNC(=O)c3ccc4ccccc4n3)c2c1`, for which the inhibition was -0.1%.
As for `CCC(=O)N1CCc2cc(Br)cc(S(=O)(=O)N3CCC(C(=O)NC(C)C)CC3)c21`, the figure is 3.79%.
For `CNc1cc(CSC)nc(SCc2ccc(Cl)c(Cl)c2)n1`, the inhibition was -2.03%.
As for `O=C(c1ccc2ncsc2c1)N1CCCCC1`, the figure is 0.96%.
As for `O=C(O)CCSc1nc2ccccc2n1Cc1ccccc1`, the figure is -0.57%; as for `NC(=O)CN(c1ccc([N+](=O)[O-])cc1)S(=O)(=O)c1ccccc1`, 10%.
The same measure for `CN(C)C(=O)/C(C#N)=C\c1cc(Br)c(Sc2ccc(Cl)cc2)o1`: 2.32%.
Turning to `Cc1nc2c(C)cccn2c(=O)c1NC(=O)c1ccco1`, the inhibition was 6.47%.
The same measure for `CCNC(=O)CN1C(=O)NC2(CCOc3ccccc32)C1=O` (stereo not drawn): -2.64%; for `CCn1cc(C(=O)N/N=C(/C)c2ccc(F)cc2)c(=O)c2cc(F)c(N3CCCC3)cc21`: -8.17%; for `CCn1cc(C(=O)O)c(=O)c2cnc(N3CCN(C(=S)NC(=O)c4ccc(Cl)cc4)CC3)nc21`: 30.7%.
As for `CCn1cc(C(=O)O)c(=O)c2cnc(N3CCN(C(=S)NC(=O)c4ccccc4)CC3)nc21`, the figure is 18.2%; as for `CCn1cc(C(=O)NCc2cccc(F)c2)c(=O)c2cc(F)c(N3CCN(C(=O)c4ccco4)CC3)cc21`, 12.3%.
